According to PubChem BioAssay (NCI):
This is part of a sample that, as a whole, favours compounds with a hit. Of some 83,000 tested, about 20% had one in any assay.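 Plates (96-well) were seeded with cells, treated with compound at one concentration, and incubated for 48 hours before percent growth was determined.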 Values without a mark were called inactive. The source made the active and inactive calls. Rule for the calls: active = growth percent below 10; inactive = the rest.

Legend:
Assay in all cases: NCI-60 one-dose screen, 48 h (100 = growth as untreated, 0 = no growth, -100 = all killed)
Details in all cases: 10 µM unless noted
T-47D breast = test system: T-47D breast
BT-549 breast = test system: BT-549 breast
MDA-MB-435 melanoma = test system: MDA-MB-435 melanoma
MCF7 breast = test system: MCF7 breast
HCT-116 colon = test system: HCT-116 colon
HCC-2998 colon = test system: HCC-2998 colon
KM12 colon = test system: KM12 colon
SW-620 colon = test system: SW-620 colon

SMILES | growth (T-47D breast) | growth (BT-549 breast) | growth (MDA-MB-435 melanoma) | growth (MCF7 breast) | growth (HCT-116 colon) | growth (HCC-2998 colon) | growth (KM12 colon) | growth (SW-620 colon)
Cc1[nH]nc2ccc3nc(-c4ccc5[nH]ncc5c4)c4c(c3c12)CCCC4 | 24.1% | 18.5% | 3.38% (active) | 28% | 6.66% (active) | 45.2% | 12.6% | –
c1ccc(-c2[nH]c3ccccc3c2-c2ccccc2)cc1 | 66.1% | 110% | 84.6% | 94.9% | 81.2% | 114% | 92.4% | –
COc1ccc(-c2cn(-c3cccc(C(=O)/C=C/c4ccc(O)c(OC)c4)c3)c(=O)[nH]2)cc1 | 32.1% | 4.04% (active) | 20.5% | 15.2% | -35.4% (active) | 17.5% | -58.7% (active) | –
Cc1n(Cc2ccc3ccccc3n2)cc[n+]1Cc1ccc2ccccc2n1 | 27.2% | 72.8% | 63% | 61.5% | 83.3% | 62.8% | – | –
CC1=NOCC(=O)N1 | 99.1% | 104% | 100% | 98.6% | – | 116% | 107% | 103%
Nc1nc(N)c2c(n1)NC(c1sc(Cl)nc1Cl)CC(c1ccccc1)=N2 (centres undefined) | 43.6% | 44.5% | 2.29% (active) | 31.3% | 21.4% | 74.3% | 47.9% | –
CN(C)c1ccc(/C=C(\C#N)c2nc3ccccc3n2C)cc1 | 40.2% | 39.7% | -26.2% (active) | 17.9% | 33.2% | 61.3% | 26.2% | –
FC1(F)CCN(Cc2c[nH]c3cc(Cl)ccc23)C[C@H]1CCc1ccccc1 | 45.2% | 56% | 59.3% | 41.2% | 22.8% | 95.3% | 60.8% | –
CN(CCO)c1ccc(N2Cc3ccccc3OC3=C2C(=O)c2c(O)ccc(O)c2C3=O)cn1 | -42.7% (active) | -73.2% (active) | -84% (active) | -34.9% (active) | -85.6% (active) | -84.2% (active) | -78% (active) | –
COc1c(B(O)O)cccc1-c1nc2ccc3[nH]ncc3c2c2c1CCCC2 | 39.2% | 7.15% (active) | 38.4% | 2.24% (active) | 6% (active) | 53.3% | 1.71% (active) | –
Cc1nn(-c2ccc(Cl)cc2)c(=O)n1CCN1CCOCC1 | 78.3% | 61.5% | 84.9% | 73.4% | 29.5% | 91.3% | 81.3% | –
O=C(/C=C/c1cccc([N+](=O)[O-])c1)c1ccc(Nc2nc(N3CCCCC3)nc(N3CCCCC3)n2)cc1 | 78.6% | 91.8% | -11.7% (active) | 19.4% | -34.5% (active) | 81.8% | 85.5% | –
COc1ccc(/C(=C\c2cc(OC)c(OC)c(OC)c2)C(=O)Nc2nc3ccc(Cl)cc3s2)cc1 | 86.7% | 98.3% | 100% | 98.9% | – | 104% | 94.2% | 105%
O=C1/C(=C\c2cccn2Cc2ccc(Cl)cc2)c2ccccc2N1c1c(Cl)cccc1Cl | 25.1% | 94.5% | 106% | 12.8% | 77% | 79.8% | 54.3% | –
CCCc1n(Cc2ccc3ccccc3n2)cc[n+]1Cc1ccc2ccccc2n1 | 7.17% (active) | 13.9% | 7.6% (active) | 15.3% | – | 26.2% | 15.7% | 36.7%
CC(CN1CCN(C)CC1)CN1c2ccccc2Sc2ccc(C(F)(F)F)cc21 (centres undefined) | 63.4% | 61.4% | 27.3% | 46.4% | 21.6% | -16.7% (active) | 31.2% | –
CC(C)COC(=O)NC(C)(C)C | 99.6% | 102% | 107% | 90.8% | – | 97% | 113% | 99.4%
Cc1ccc(N=CNN=C(N)N)cc1 | 98.8% | 108% | 112% | 99% | 103% | 108% | 107% | –

SMILES | growth (T-47D breast) | growth (BT-549 breast) | growth (MDA-MB-435 melanoma) | growth (MCF7 breast) | growth (HCT-116 colon) | growth (HCC-2998 colon) | growth (KM12 colon) | growth (SW-620 colon)
CNC(=O)c1cc(Oc2ccc(NC(=O)c3[nH]c(SC)nc3-c3ccc(F)cc3)cc2)ccn1 | 37% | 85.3% | 21.2% | 66.4% | 62.9% | 96.9% | 19.4% | –
COc1cc(C2CC(c3ccc(Nc4ccnc5cc(Cl)ccc45)cc3)=NN2c2ccccc2)cc(OC)c1OC (centres undefined) | 67.7% | 82.3% | 6.36% (active) | 48% | 54.9% | 67.7% | 47.9% | –
CC(=O)N1N=C(c2ccc(C)cc2)CC1c1cn(-c2ccccc2)nc1-c1cccc(Nc2ccnc3cc(Cl)ccc23)c1 (centres undefined) | 23.4% | 87.3% | 13.8% | 24.8% | 6.87% (active) | 102% | 72.5% | –
Nc1ccc(N(O)/C=C2\C=CC=CC2=O)cc1N | 78.8% | 103% | 97.7% | 115% | 85.1% | 93.4% | 83.3% | –
SCc1ccc(CS)cc1 | 101% | 92.3% | 111% | – | 100% | 101% | 114% | 102%
COc1ccc(C(=O)/C=C/c2cn(-c3ccccc3)nc2-c2cccc(Nc3ccnc4cc(Cl)ccc34)c2)cc1 | 97.1% | 100% | 66% | 85.8% | 91.9% | 109% | – | –
Cc1cc(O)c(C2=NN(c3ccc(S(N)(=O)=O)cc3)C(c3ccc(Cl)cc3)C2)c(C)c1Cl (centres undefined) | 46.9% | 112% | 38.6% | 13% | 55.1% | 66.5% | 29.1% | –
CC(=O)[C@@]1(O)[C@H](C)C[C@H]2[C@@H]3C=C(C)C4=Cc5c(cnn5-c5ccccc5)C[C@]4(C)[C@H]3[C@@H](O)C[C@@]21C | 44.4% | – | 37.7% | 15.5% | 14.4% | 19.8% | -45% (active) | -59.9% (active)
O=C1OC(c2ccc(-c3ccccc3)cc2)=C/C1=C/c1c(Cl)cccc1Cl | 91.3% | – | 104% | 76% | 63% | 102% | 94.1% | 95.9%
COc1ccc(/C=C2\CCCC3=C2N=C2SC(C)=NN2C3c2ccc(OC)c(OC)c2)cc1OC (centres undefined) | 48.3% | 33.9% | 11.6% | 19.3% | – | 30.5% | 15.5% | –
N#Cc1c(NN)n(C2OC(CO)C(O)C2O)c2ncnc(N)c12 (centres undefined) | -14.9% (active) | – | -15.5% (active) | -11.2% (active) | 2.09% (active) | -9.45% (active) | 1.94% (active) | -15.6% (active)
CCCOC(=O)C1c2cc3c(cc2CC(C)C1C(=O)OCCC)OCO3 (centres undefined) | 86.2% | – | 104% | 100% | 60.1% | 98.6% | 108% | –
Cc1cccc(C(=O)O)n1 | 106% | 109% | 95.8% | 104% | – | 98.7% | – | –
O=C(Nc1ccc(Oc2ccc(NC(=O)Nc3ccccc3Cl)cc2)cc1)Nc1ccccc1Cl | 45.3% | – | 48.8% | 44.1% | 29.2% | 80.4% | 40.8% | 51.7%
CCOc1c(C#N)c2c(N)ncnc2n1C1OC(CO)C(O)C1O (centres undefined) | 15.4% | – | 18.1% | -3.56% (active) | 3.41% (active) | 84.1% | 10.6% | 4.66% (active)
CC1=NN(c2cccc(S(N)(=O)=O)c2)C(=O)C1 | 84.2% | 109% | 94.6% | 90.4% | 104% | 96.1% | 107% | –
O=C(C(Br)C(Br)c1ccccc1)C(Br)C(Br)c1ccccc1 (centres undefined) | -30.6% (active) | -82.8% (active) | -37.5% (active) | -19.2% (active) | -99.5% (active) | -8.59% (active) | -63.3% (active) | –
